The supplement of paper PMC10515830
Counter-ions that a name gives are not always drawn.

How the values were obtained:
Conditions in all cases: 10 µM; exposure time 6 h
[1] = test system: Danio rerio larvae (5 dpf); experiment: difference in excitability vs DMSO (percentage points); higher = more excitable than DMSO
Procedure, shortened: (§1)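 Wild-type 5 dpf zebrafish larvae in 96-well plates were given 100 µL egg water containing library compound at 10 µM final for 6 h. After 3 h of exposure, plates at 28.5 ℃ were photographed every 6 s during a 3-h programme of moving lines and 100 ms, 400Hz tones. Z-LaP Tracker (a DeepLabCut model) quantified each behaviour, averaged over 48 larvae per compound. Values are the compound mean minus the DMSO-vehicle control, in percentage points.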

[2] = test system: Danio rerio larvae (5 dpf); experiment: difference in startle response vs DMSO (percentage points); higher = stronger startle than DMSO
Procedure, shortened: as §1

[3] = test system: Danio rerio larvae (5 dpf); experiment: difference in activity during first hour vs DMSO (percentage points); higher = more activity than DMSO
Procedure, shortened: as §1

[4] = test system: Danio rerio larvae (5 dpf); experiment: difference in habituation to acoustic stimuli vs DMSO (percentage points); higher = more habituation than DMSO
Procedure, shortened: as §1

[5] = test system: Danio rerio larvae (5 dpf); experiment: difference in combined optomotor response to red, green and blue moving lines vs DMSO (percentage points); higher = stronger optomotor response than DMSO
Procedure, shortened: as §1

Row | SMILES | difference in excitability [1] | difference in startle response [2] | difference in activity during first hour [3] | difference in habituation to acoustic stimuli [4] | difference [5]
1 | O=C1CC2(CCCC2)CC(=O)N1CCCCN1CCN(c2ncccn2)CC1 [Buspirone (hydrochloride)] | 24.5 | 1.48 | -8.4 | 4.59 | 0.171
2 | CC(S)C(=O)NCC(=O)O (stereo not given) [Tiopronin] | 1.71 | -1.91 | 3.62 | -3.05 | 3.9
3 | COc1cc(Nc2c(C#N)cnc3cc(OCCCN4CCN(C)CC4)c(OC)cc23)c(Cl)cc1Cl [Bosutinib] | 10.4 | 1.86 | -11.7 | -5.15 | 2.77
4 | Cc1c2oc3c(C)ccc(C(=O)N[C@@H]4C(=O)N[C@H](C(C)C)C(=O)N5CCC[C@H]5C(=O)N(C)CC(=O)N(C)[C@@H](C(C)C)C(=O)O[C@@H]4C)c3nc-2c(C(=O)N[C@@H]2C(=O)N[C@H](C(C)C)C(=O)N3CCC[C@H]3C(=O)N(C)CC(=O)N(C)[C@@H](C(C)C)C(=O)O[C@@H]2C)c(N)c1=O [Actinomycin D] | 5.1 | -6.8 | 6.02 | 4.18 | -0.162
5 | C/C=C1\NC(=O)[C@H]2CSSCC/C=C/[C@H](CC(=O)N[C@H](C(C)C)C(=O)N2)OC(=O)[C@H](C(C)C)NC1=O [Romidepsin] | 2.86 | -0.00342 | 21 | 0.496 | 8.55
6 | CO[C@H]1C[C@@H]2CC[C@@H](C)[C@@](O)(O2)C(=O)C(=O)N2CCCC[C@H]2C(=O)O[C@H]([C@H](C)C[C@@H]2CC[C@@H](O)[C@H](OC)C2)CC(=O)[C@H](C)/C=C(\C)[C@@H](O)[C@@H](OC)C(=O)[C@H](C)C[C@H](C)/C=C/C=C/C=C/1C [Rapamycin] | 5.81 | -2.33 | 0.761 | -0.387 | 3.4
7 | CNC(=O)c1ccccc1Sc1ccc2c(/C=C/c3ccccn3)n[nH]c2c1 [Axitinib] | 4.07 | 1.36 | -1.06 | -0.505 | 6.84
8 | CNC(=C[N+](=O)[O-])NCCSCc1csc(CN(C)C)n1 [Nizatidine] | -3.87 | -1.69 | 7.71 | 2.96 | 2.72
9 | CN1C(CCl)Nc2cc(Cl)c(S(N)(=O)=O)cc2S1(=O)=O (stereo not given) [Methyclothiazide] | 5.58 | 4.44 | -0.184 | 2 | -1.76
10 | N#CC[C@H](C1CCCC1)n1cc(-c2ncnc3[nH]ccc23)cn1 [Ruxolitinib (phosphate)] | -1.61 | 4.35 | 6.14 | -4.72 | 17.9
11 | Cc1ccc(=O)n(-c2ccccc2)c1 [Pirfenidone] | -2.03 | 3.37 | 0.0618 | 2.62 | 8.23
12 | Nc1ccc(S(N)(=O)=O)cc1 [Sulfanilamide] | 11.8 | -3.25 | 6.97 | -1.65 | 3.13
13 | Clc1ccc(C(c2ccccc2Cl)C(Cl)Cl)cc1 (stereo not given) [Mitotane] | 5.19 | -9.33 | 60.8 | -11.8 | -15.4
14 | CCOC(=O)[C@@](C)(N)Cc1ccc(O)c(O)c1 [Methyldopate] | 14.5 | 1.24 | -2.29 | -2.04 | -2.04
15 | Nc1c(CC(=O)O)cccc1C(=O)c1ccc(Br)cc1 [Bromfenac (sodium salt)] | 22 | -1.71 | 7.18 | -4.75 | 1.64
16 | COc1cc(Nc2ncc(F)c(Nc3ccc4c(n3)N(COP(=O)(O)O)C(=O)C(C)(C)O4)n2)cc(OC)c1OC [R788 (sodium salt)] | 4.23 | 4.11 | 7.65 | -1.65 | 2.43
17 | NCCCC(O)(P(=O)(O)O)P(=O)(O)O [Alendronate (sodium hydrate)] | -4.92 | 0.325 | -3.96 | -4.98 | 5.9
18 | Cn1c(=O)c2nc[nH]c2n(C)c1=O [Theophylline] | 4.49 | 5.34 | 8.14 | 4.58 | -0.54
19 | CCN(Cc1ccncc1)C(=O)C(CO)c1ccccc1 (stereo not given) [Tropicamide] | 1.51 | -4.55 | 14.3 | -1.41 | 6.16
20 | Cc1ccc(Sc2ccccc2N2CCNCC2)c(C)c1 [Vortioxetine (hydrobromide)] | -0.102 | 7.18 | -8.07 | -14.1 | -11.4
21 | C[N+](C)(C)CCOC(N)=O [Carbamoylcholine (chloride)] | 2.95 | 2.73 | -0.038 | 1.09 | 1.31
22 | CC(=O)Nc1nnc(S(N)(=O)=O)s1 [Acetazolamide] | -5.01 | 8.72 | 14.2 | 6.2 | 3.65
23 | NCCC(O)(P(=O)(O)O)P(=O)(O)O [Pamidronate (sodium salt)] | 9.47 | 4.04 | -2.6 | -0.604 | 2.29
24 | CCC1=C[C@@H]2CN(C1)Cc1c([nH]c3ccccc13)[C@@](C(=O)OC)(c1cc3c(cc1OC)N(C)[C@H]1[C@@](O)(C(=O)OC)[C@H](OC(C)=O)[C@]4(CC)C=CCN5CC[C@]31[C@@H]54)C2 [Vinorelbine (tartrate)] | 11.6 | -5.75 | 3.25 | -2.19 | -4.51

Row | SMILES | difference in excitability [1] | difference in startle response [2] | difference in activity during first hour [3] | difference in habituation to acoustic stimuli [4] | difference [5]
25 | C[C@]12C=CC(=O)C=C1CC[C@@H]1[C@@H]2C(=O)C[C@@]2(C)[C@H]1CC[C@]2(O)C(=O)CO [Prednisone] | 14.1 | 2.97 | -14.4 | 6.62 | -4.57
26 | C[C@@](Cc1ccc(O)c(O)c1)(NN)C(=O)O [Carbidopa (hydrate)] | 5.76 | 3.77 | 4.48 | -7.23 | 6.07
27 | NC[C@H]1O[C@H](O[C@H]2[C@H](O)[C@@H](O[C@H]3O[C@H](CO)[C@@H](O)[C@H](N)[C@H]3O)[C@H](N)C[C@@H]2N)[C@H](N)C[C@@H]1O [Tobramycin] | 25.5 | -1.65 | -2.18 | 4.43 | -2.09
28 | COc1ccnc(C[S+]([O-])c2nc3cc(OC(F)F)ccc3[nH]2)c1OC (stereo not given) [Pantoprazole] | 1.4 | 2.07 | 3.07 | -4.45 | 5.14
29 | CC(=O)OCC(=O)[C@@]12OC3(CCCC3)O[C@@H]1C[C@H]1[C@@H]3CCC4=CC(=O)C=C[C@]4(C)[C@@]3(F)[C@@H](O)C[C@@]12C [Amcinonide] | 8.43 | 5.38 | -7.56 | -0.863 | 4.08
30 | CN(C)C(=O)c1cc2cnc(Nc3ccc(N4CCNCC4)cn3)nc2n1C1CCCC1 | 10.3 | -7.97 | 2.64 | -2.12 | 0.1
31 | C#CCC(Cc1cnc2nc(N)nc(N)c2n1)c1ccc(C(=O)N[C@@H](CCC(=O)O)C(=O)O)cc1 (stereo not given in full) [Pralatrexate] | 7.8 | 7.47 | 0.4 | 4.28 | 4.2
32 | O=C1CN2Cc3c(ccc(Cl)c3Cl)N=C2N1 [Anagrelide (hydrochloride)] | 11.5 | -3.44 | -9.48 | 7.77 | 3.07
33 | COc1ccc(CC(C)NCC(O)c2ccc(O)c(NC=O)c2)cc1 (stereo not given) [Formoterol (hemifumarate hydrate)] | 9.74 | -13.1 | 49.1 | -7.8 | 1.18
34 | CC(=O)[C@]1(O)Cc2c(O)c3c(c(O)c2[C@@H](O[C@H]2C[C@H](N)[C@H](O)[C@H](C)O2)C1)C(=O)c1ccccc1C3=O [Idarubicin (hydrochloride)] | 12.5 | -1.2 | -5.02 | 1.34 | -1.01
35 | CCC(=O)O[C@]1(C(=O)CCl)[C@@H](C)C[C@H]2[C@@H]3CCC4=CC(=O)C=C[C@]4(C)[C@@]3(F)[C@@H](O)C[C@@]21C [Clobetasol Propionate] | 2.04 | -8.98 | 19.3 | 0.438 | 4.92
36 | CSc1ccc2c(c1)N(CCC1CCCCN1C)c1ccccc1S2 (stereo not given) [Thioridazine (hydrochloride)] | 19.8 | -0.778 | 12.9 | -8.21 | -5
37 | COc1cc2c(cc1OC)CC(=O)N(CCCN(C)C[C@H]1Cc3cc(OC)c(OC)cc31)CC2 [Ivabradine (hydrochloride)] | 8.58 | 0.00664 | 14.5 | -0.807 | 9.1
38 | Cn1c(=O)c2[nH]cnc2n(C)c1=O [Oxtriphylline] | -4.32 | 6.97 | -0.101 | 1.02 | -3.12
39 | CN(C/C=C/c1ccccc1)Cc1cccc2ccccc12 [Naftifine (hydrochloride)] | 11.1 | -5.96 | -7.66 | 1 | 7.26
40 | CC1=C(C(=O)O)N2C(=O)[C@@H](NC(=O)[C@H](N)c3ccccc3)[C@H]2SC1 [Cephalexin] | 6.31 | 7.97 | 2.55 | -0.572 | 3.98
41 | C[C@H]1C[C@@H]2[C@H]([C@@H](O)C[C@@]3(C)[C@H]2CC[C@]3(O)C(=O)CO)[C@@]2(C)C=CC(=O)C=C12 [Methylprednisolone] | 2.35 | 0.227 | 10.3 | -3.19 | 9.29
42 | Cc1[nH]c2ccccc2c1CCNCc1ccc(/C=C/C(=O)NO)cc1 [Panobinostat] | 7 | -4.96 | -8.62 | 3.43 | 1.65
43 | Nc1ncnc2c1ncn2[C@@H]1O[C@H](CO)[C@@H](O)[C@H]1O [Adenosine] | 1.75 | 6.58 | 10 | -5.11 | 5.99
44 | Cc1cc(C#N)cc(C)c1Oc1nc(Nc2ccc(C#N)cc2)nc(N)c1Br [Etravirine] | -2.94 | 0.144 | 10.9 | -5.6 | 7.48
45 | CCOC(=O)C1=C(C)NC(C)=C(C(=O)OC)C1c1cccc(Cl)c1Cl (racemic) [(±)-Felodipine] | 0.706 | -2.36 | -22.2 | -10.8 | -16.5
46 | Cc1ccsc1C(=CCCN1CCC[C@@H](C(=O)O)C1)c1sccc1C [Tiagabine (hydrochloride)] | 6.86 | 2.66 | 17.9 | 5.1 | -1.64
47 | O=C(O)c1cc(-c2ccc(F)cc2F)ccc1O [Diflunisal] | 1.22 | 5.89 | 15.2 | -3.92 | 6.8
48 | C[C@@H](O)[C@H]1C(=O)N2C(C(=O)O)=C(S[C@@H]3CN[C@H](C(=O)Nc4cccc(C(=O)O)c4)C3)[C@H](C)[C@H]12 [Ertapenem (sodium salt)] | 3.87 | 3.36 | 14.7 | 7.59 | 3.82
